Compound activity: PubChem BioAssay, National Center for Advancing Translational Sciences (NCATS)
p53ts 39C kill = kills p53ts cells at the nonpermissive temperature | H1299-p53A138V viability at 39C, ATP luminescence, 24 h | Potency, µM (titrated, usually from 46.1 µM), for inactives: at the top dose activity change, negative = cell killing, usual class: cytotoxic | 130,000 tested, 1.5% active | AID 902; note: nearly all actives have a fitted effect of over 55% in size
Luciferase inh = blocks Photinus pyralis firefly luciferase activity | P08659 | purified firefly luciferase, luminescence, 8 min | 72,000 tested, 2.2% active | Potency, µM (highest dose often 57.1 µM), inactives show top-dose activity change, negative = inhibition, most hits filed as inhibitors; note: nearly all actives have a fitted effect of over 40% in size
Target sequence (P08659 whole entry, looked up): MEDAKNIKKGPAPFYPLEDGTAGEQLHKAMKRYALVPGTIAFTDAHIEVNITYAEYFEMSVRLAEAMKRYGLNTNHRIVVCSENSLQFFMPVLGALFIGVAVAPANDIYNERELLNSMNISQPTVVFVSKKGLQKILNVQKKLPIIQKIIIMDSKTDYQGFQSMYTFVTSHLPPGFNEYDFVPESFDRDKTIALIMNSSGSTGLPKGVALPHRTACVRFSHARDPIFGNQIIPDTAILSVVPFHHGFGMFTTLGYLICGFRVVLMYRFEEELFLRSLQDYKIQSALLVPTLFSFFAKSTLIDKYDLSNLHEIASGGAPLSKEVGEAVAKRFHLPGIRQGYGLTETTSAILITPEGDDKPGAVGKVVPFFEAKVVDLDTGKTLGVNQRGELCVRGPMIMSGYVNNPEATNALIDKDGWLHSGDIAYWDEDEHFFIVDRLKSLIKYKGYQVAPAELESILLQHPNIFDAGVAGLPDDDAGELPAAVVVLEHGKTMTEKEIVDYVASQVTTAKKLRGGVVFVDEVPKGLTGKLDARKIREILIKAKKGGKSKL
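Here, luciferase activity is measured as luminescence following an 8 min room-temperature reaction at 10 uM ATP, pH 7.2. Every library sample is titrated.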
p53ts 32C kill = cytotoxicity in p53ts cells at permissive temperature. 130,000 tested, 0.93% active. Potency, µM (top dose mostly 46.1 µM), for inactives: top-dose activity change, negative = cytotoxicity, hits mostly cytotoxic. H1299-p53A138V at 32C, ATP luminescence viability, 24 h;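 note: 0% = DMSO and -100% = full killing by reference compound; nearly all actives have a fitted effect of over 55% in size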
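H1299-p53 A138V cells (temperature-sensitive p53) exposed 24 h to up to 46 uM compound at 32C, where p53 is wild-type in conformation. Viability read as ATP luminescence and normalised to DMSO and 100 uM tamoxifen. AC50 fitted with the Hill equation.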
An asterisk follows results filed as active; u = inconclusive; x = no result shown; ! = not confirmed by another sample; [ ] = another dose, or the depositor's remark. An excerpt weighted towards active compounds, which were near 2.5% of everything screened. Calls come from the whole dose curve; as a rule, active = well fitted curve in the direction sought with a large enough effect; inconclusive = small, poorly fitted or top-dose-only effect, or another doubt; inactive = no such curve, though single readings can be large; an effect the other way counts as inactive or inconclusive. Unless noted, % is set by controls: 0 for no effect and ±100 for the full control effect; potency is the fitted concentration of half-maximal effect.

SMILES	p53ts 39C kill	Luciferase inh	p53ts 32C kill
CSc1oc(-c2ccc(F)cc2)nc1S(=O)(=O)c1ccc(Br)cc1	u	x	-2.3%
O=C(Nc1ccc2c(c1)OCCO2)c1c(F)cccc1F	u	12.6µM*	u
N#Cc1c(NC(=O)CCC(=O)O)ccc2ccccc12	-0.2%[9.22 µM]	3.3%[11.4 µM]	5.4%[9.22 µM]
COC(=O)CCN(c1ccccc1)C(CNS(=O)(=O)c1ccccc1)c1ccccc1 (stereo not drawn)	-25.7%	x	25.5%
CCCSc1oc(-c2cccs2)nc1S(=O)(=O)c1ccc(C)cc1	1.4%	x	1.5%
CCSc1oc(-c2cccs2)nc1S(=O)(=O)c1ccccc1	4.9%	x	5.4%
Cc1cc(C)cc(NC(=O)Cn2cc(C(=O)C3CCCCC3)c3ccccc32)c1	10µM*	x	u
Nc1nc(SCC(=O)c2ccc(Br)cc2)c2[nH]cnc2n1	6.3%[9.22 µM]	2.6%[11.4 µM]	15.3%[9.22 µM]
CCc1ccc(NC(=O)Cn2c(=O)n(-c3ccc(OC)cc3)c(=O)c3ccc(C(=O)NCc4ccc(C)cc4)cc32)cc1	3.16µM*	x	10µM*
O=C(NCc1ccccc1)c1nc(S(=O)(=O)Cc2ccccc2)ncc1Cl	7.94µM*	x	u
Cc1ccccc1-c1noc(-c2cc(-c3ccc(F)cc3)n[nH]2)n1	5.4%	x	11.7%
Oc1ccc(-c2csc(NCc3ccco3)n2)cc1	-29.7%	25.1µM*	-3.4%
CC(C)OC(=O)CSc1nc2ncccc2[nH]1	1.0%	1.8%	-7.5%
CCN1CCN(c2cc(C)c3cc(NC(=O)c4cc(Br)ccc4Cl)ccc3n2)CC1	12.6µM*	x	u
Cc1ccc(-n2c(=O)c3ccc(C(=O)NCc4ccccc4Cl)cc3n(Cc3ccccc3F)c2=O)cc1	32.0%	x	6.2%
CO[C@H]1COC(=O)[C@H](C)NC(=O)[C@@H](C)COC(=O)[C@H]2CCCN2C(=O)C/C=C\[C@H]1C	-2.9%[9.22 µM]	0.0%[11.4 µM]	3.8%[9.22 µM]
CCCCCn1c(=O)[nH]c2cc(C(=O)Nc3ccc(OC)c(OC)c3)ccc2c1=O	3.1%	x	-0.8%
COc1ccccc1-c1noc(-c2cc(OC)c(OC)c(OC)c2)n1	-4.7%	-2.2%	9.0%
Cc1cccc(NC(=O)c2ccccc2O)c1C	12.1%	-26.7%	u
CCn1nc(C(=O)OCC(=O)c2ccc3c(c2)OCCO3)c2ccccc2c1=O	-14.1%	12.6µM*	-14.5%
O=C(COC(=O)c1cnccn1)c1ccc2c(c1)CCCC2	-10.0%	20µM*	-15.0%
O=C(Nc1ccccc1)Nc1nc(-c2ccc(Cl)cc2)cs1	17.5%	x	x
c1ccn2c(SCc3ccc4c(c3)OCO4)nnc2c1	-7.5%	-2.0%	-1.0%
Cc1nc2ccc(NC(=O)Cc3ccc4c(c3)OCCO4)cc2s1	-0.4%	x	x
COc1ccc(-c2nc(S(=O)(=O)c3ccc(Cl)cc3)c(N3CCCCCC3)o2)cc1	5.9%	x	-3.9%
SMILES	p53ts 39C kill	Luciferase inh	p53ts 32C kill
c1ccc2c[n+](CCCC[n+]3ccc4ccccc4c3)ccc2c1	11.7%[9.22 µM]	2.5%[11.4 µM]	2.1%[9.22 µM]
CCCCc1nn2c(=O)cc(CN(CC)c3ccccc3)nc2s1	-5.8%	x	15.0%
CCOc1ccc(-c2cc(C(=O)NCCCN3CCN(CC)CC3)c3ccccc3n2)cc1	12.6µM*	12.6µM*	12.6µM*
Cc1cc2c(c(=O)o1)[C@@H](O)[C@H]1O[C@@H]1C2=O	3.4%[9.22 µM]	1.0%[11.4 µM]	4.2%[9.22 µM]
CCCCCOc1ccccc1CN1C(=O)C(=O)c2cc(C)ccc21	12.6µM*	x	1.4%
C=CCc1ccccc1OCC(O)CN1CCN(C(=O)OCC)CC1 (stereo not drawn)	8.2%	0.5%	-5.6%
Cc1cccc(CSc2ncc(Cl)c(C(=O)Nc3nc4ccc(F)cc4s3)n2)c1	-25.0%	x	15.2%
Cc1onc(-c2ccccc2)c1C(=O)Nc1ccc2c(c1)OCCO2	-6.7%	2.9%	2.0%
CCSc1nnc(NC(=O)c2ccc(C)o2)s1	u	-0.8%	-28.3%
COc1ccccc1NC(=O)C1=C(C)Nc2ncnn2C1c1ccc[nH]1 (stereo not drawn)	36.4%	x	-2.4%
COC(=O)C1=C(C)[C@@H](O)[C@@H](C)[C@H](c2c(OC)c(OC)c(C)c(OC)c2OC)O1	6.0%[9.22 µM]	1.9%[11.4 µM]	-2.0%[9.22 µM]
Cc1nc(-c2coc3cc(OCC(=O)O)ccc3c2=O)cs1	x	3.98µM*	x
O=C(NCCCNCCCNC(=O)c1ccccn1)c1ccccn1	1.0%	-2.0%	1.6%
c1ccc(-c2noc(-c3cccc4ccccc34)n2)nc1	u	7.94µM*	u
CCOc1ccc(-c2cc(C(=O)NCCc3ccc(Cl)cc3)c3ccccc3n2)cc1	u	x	-27.2%
O=S(=O)(c1cccc(Cl)c1)n1c(/C=C/c2ccccc2Cl)nc2ccccc21	1µM*	x	1.26µM*
Cc1ccc(CNC(=O)c2nc(SCc3ccccc3C)ncc2Cl)cc1	-8.4%	x	-2.8%
CC(=O)OC[C@@H]1O[C@H](CCON=C(C)C)C=C[C@@H]1OC(C)=O	-2.2%[9.22 µM]	-0.3%[11.4 µM]	1.9%[9.22 µM]
CCOc1ccccc1NC(=O)c1sc2nc(C)cc(C)c2c1N	1.1%	x	5.4%
CCCCc1nc2c(c3c1CC(C)OC3)CN(CCC(C)C)CC2 (stereo not drawn)	7.7%[9.22 µM]	x	8.6%[9.22 µM]
CN(Cc1ccccc1)C(=O)c1cc2c(s1)-c1ccc(Cl)cc1SC2	u	x	-1.0%
CC[C@@H]1OC(=O)[C@@H](C)[C@H](O[C@@H]2C[C@@](C)(OC)[C@@H](O)[C@H](C)O2)[C@H](C)[C@H](O[C@@H]2O[C@@H](C)C[C@@H](N(C)C)[C@H]2O)[C@@](C)(O)C[C@H](C)C(=O)[C@@H](C)[C@H](O)[C@@]1(C)O	x	-0.1%[11.4 µM]	x
CO[C@@H]1COC(=O)CC=C[C@@H](C)[C@@H]2C=C[C@@H](O)[C@@H](COC(=O)C/C=C\[C@H]1C)O2	-7.6%[9.22 µM]	-0.2%[11.4 µM]	17.5%[9.22 µM]
COc1cc(OC)cc(C(=O)Nc2ccc3c(c2)OCCO3)c1	3.98µM*	x	12.6µM*
Cc1ccc(C)c(CN2C(=O)c3ccccc3S(=O)(=O)c3ccc(C(=O)NCCCN4CCCC(C)C4)cc32)c1 (stereo not drawn)	u	x	-0.6%
SMILES	p53ts 39C kill	Luciferase inh	p53ts 32C kill
O=C(Nc1nc2c(s1)CCCC2)c1ccc(Br)o1	u	6.31µM*	u
Cc1cc(C(=O)CN2CCC(C)CC2)c(C)n1-c1ccc(F)cc1	-6.3%	x	-0.3%
Cc1c(Cl)cccc1NC(=O)C(C)n1c(=O)cc(C)c2c(C)nn(-c3ccccc3)c21 (stereo not drawn)	-24.7%	x	13.1%
CO/N=C(\C)CCN1CCCc2nc(C)c(C)cc21	7.2%[9.22 µM]	0.7%[11.4 µM]	0.1%[9.22 µM]
COc1ccc(-c2cc(C(F)(F)F)nc(S(=O)(=O)CCC(=O)N3CCOCC3)n2)cc1	u	-0.7%	5.01µM*
COC(=O)C1=NOC2(C=C(Br)C(OC)=C(Br)C2=O)C1 (stereo not drawn)	-18.8%[9.22 µM]	x	-10.2%[9.22 µM]
COc1ccc(C(=O)Nc2noc3ccccc23)cc1	6.31µM*	x	3.16µM*
CCN1CCN(CCCNc2ncnc3nc[nH]c23)CC1	29.8%	-1.3%	-8.6%
O=C(OCC(=O)N1CCc2ccccc21)c1ccccc1	-5.9%	20µM*	-8.8%
COc1ccc2c(=O)c(-c3nc(C)cs3)coc2c1	x	2µM*	x
CCOC(=O)c1cnc(SCC(=O)c2ccccc2)nc1N	-26.9%	3.98µM*	-28.4%
CC(=O)c1ccc(NC(=O)c2ccc(-n3cnnc3)cc2)cc1	-22.3%	x	-2.8%
BrC/C=C/CBr	-3.7%	x	0.4%[1.84 µM]
Cc1cc(C)c2c(=O)n(CC(=O)NCCCN3CCN(c4ccccc4F)CC3)sc2n1	7.2%	12.6µM*	-14.4%
Cc1ccc(C(=O)CC2(O)C(=O)N(CCc3ccccc3)c3ccc(Cl)cc32)cc1 (stereo not drawn)	15.8µM*	x	u
Cc1nn(Cc2ccc(Cl)cc2)c(C)c1NC(=O)c1cc(-c2ccc3c(c2)OCO3)on1	u	0.7%	u
